# Laboratory results taken from paper PMC6919601, “Identification of Plasmodium dipeptidyl aminopeptidase allosteric inhibitors by high throughput screening” (PLoS ONE, 2019).
# Several values for one entry are separate records, joined by “and”; a condition that tells them apart may be missing. Equal values may be shown once. About 230 (0.21%) of roughly 110,000 compounds showed an effect of 50% or more. The full list was thinned out, with strong results kept by preference.
# Biological target: DPAP1 (Plasmodium falciparum, UniProt Q8IIJ9)
# Test: primary screen, percent inhibition; read by cleavage of a fluorogenic dipeptide substrate; higher = more effect of the substance
# Parameters: species or system P. falciparum D10 trophozoite lysates; single well
# Protocol: HTS was performed in black 384-well plates. The first and last two columns of each plate contained our negative (DMSO) and positive (10 μM JCP410) controls, and the 20 central columns the test compounds at 10 μM. Compounds were first diluted 50-fold into assay buffer (50 mM sodium acetate, 5 mM MgCl2, 10 mM β-mercaptoethanol, and 0.1% CHAPS, pH 5.5) from a 10 mM DMSO stock plates. One microliter of this 200 μM intermediate stock plate was dispensed into the assay plate. […] After 30 min, the reaction was quenched with 20 μL of 0.5 M acetic acid, and the fluorescent intensity measured at 523 nm (λex = 492 nm) using an Analyst HT multimode plate reader (Molecular Devices).
# 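Note: 30 min substrate incubation versus DMSO and 10 µM JCP410 controls.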
# Chain of DPAP1 (Q8IIJ9 whole entry, looked up): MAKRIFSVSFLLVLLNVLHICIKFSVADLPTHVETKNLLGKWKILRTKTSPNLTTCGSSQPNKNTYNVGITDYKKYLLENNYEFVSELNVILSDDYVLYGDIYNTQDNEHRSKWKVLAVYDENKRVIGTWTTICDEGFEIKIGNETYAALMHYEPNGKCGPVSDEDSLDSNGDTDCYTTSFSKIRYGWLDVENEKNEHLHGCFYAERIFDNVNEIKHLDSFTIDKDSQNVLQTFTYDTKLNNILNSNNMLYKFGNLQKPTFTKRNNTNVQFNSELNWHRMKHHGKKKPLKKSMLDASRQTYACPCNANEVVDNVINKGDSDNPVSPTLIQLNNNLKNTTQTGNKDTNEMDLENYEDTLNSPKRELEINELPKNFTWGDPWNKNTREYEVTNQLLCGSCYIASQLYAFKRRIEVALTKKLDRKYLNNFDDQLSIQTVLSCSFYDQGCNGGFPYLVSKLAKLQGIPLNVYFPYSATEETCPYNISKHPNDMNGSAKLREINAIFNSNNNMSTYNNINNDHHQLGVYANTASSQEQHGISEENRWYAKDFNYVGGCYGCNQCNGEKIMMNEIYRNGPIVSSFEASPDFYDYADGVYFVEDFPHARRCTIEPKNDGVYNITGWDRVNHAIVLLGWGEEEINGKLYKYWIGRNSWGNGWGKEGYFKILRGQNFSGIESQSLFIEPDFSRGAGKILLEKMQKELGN
row,Structure (SMILES),% Inhibition @ 10 uM
1,CC(=O)Nc1sc2c(c1C(N)=O)CCCCCC2,2.65%
2,CNS(=O)(=O)c1cn(CC(=O)NCc2ccccn2)cc1S(=O)(=O)NC,-7.87%
3,CC(=O)Nc1ccc(Oc2cccc(Oc3ccc(NC(C)=O)cc3)c2)cc1,-6.02%
4,Cc1oc(-c2ccc3c(c2)OCCO3)cc1C(=O)NCC(=O)O,-1.69%
5,N#Cc1c(C(F)(F)F)cc(-c2cccs2)nc1SCc1nc(N)nc(N2CCOCC2)n1,64.2%
6,O=C(NCc1ccc2c(c1)OCO2)c1noc2c1COc1ccccc1-2,73.5%
7,COCCN(Cc1ccco1)C(=O)c1cc2c(Cl)nc3ccccc3c2s1,3.88%
8,CC1=C(C(=O)Nc2ccc(Br)cn2)C(c2ccccc2C)C2=C(O)CCCC2=N1 (stereo not drawn),2.7%
9,Cc1cc(C)c(C#N)c(Cl)n1,1.27%
10,Cc1ccc(C2CC(=O)N3CN(C(C)c4ccccc4)CSC3=C2C#N)cc1 (stereo not drawn),10.6%
11,COCCN1C(=O)/C(=C/c2ccccc2)S/C1=N\c1ccccc1,-4.21%
12,O=C(O)c1cccc2c1NC(C(=O)O)C1CC=CC21 (stereo not drawn),65.6%
13,Cc1ccc(S(=O)(=O)c2cc3c(=O)n4ccccc4nc3n(CCO)c2=N)cc1,-4.59%
14,COC(=O)c1cc(OC)c(S(=O)(=O)NCc2ccccc2)cc1OC,-2.28%
15,CC1(C)CC2=NCC(=O)NC2=C(O)C1,59.8%
16,O=C(Nc1cnc2ccccc2c1O)N1CCC(Cc2ccccc2)CC1,5.43%
17,COc1ccc(-c2coc3cc(OC)ccc3c2=O)c(O)c1,62.1%
18,c1cncc(C(c2c[nH]c3ccccc23)c2c[nH]c3ccccc23)c1,92.4%
19,COc1ccc(C2=N/C(=C\c3cccs3)C(=O)O2)cc1,11.6%
20,C=CCOCC(O)CSc1nc(C)cc(C)n1 (stereo not drawn),3.48%
21,c1ccc(CSc2nccn2Cc2ccccc2)cc1,-1.97%
22,CN(C)CC1CSCCC1(O)c1ccccc1 (stereo not drawn),85.1%
23,CCc1cccc(C)c1NC(=O)c1cc(OC)cc(OC)c1,15.2%
24,COc1ccc(CN2CCN(Cc3cccc(C)c3)CC2)c(OC)c1OC,53.3%
25,CCOc1ccc(C2CC(=O)N3CN(CCc4ccccc4)CSC3=C2C#N)cc1 (stereo not drawn),71.1%
26,CCc1nc(N)c(C#N)c(-c2ccc(Br)s2)c1C,-3.13%
27,CCc1nc(S)c(C#N)c(C(F)(F)F)c1C,74.2%

row,Structure (SMILES),% Inhibition @ 10 uM
1,COc1ccc(CN2CCN(c3cccc(C)c3C)CC2)cc1OC,9.04%
2,c1ccc(CC2CCN(Cc3ccco3)CC2)cc1,-2.56%
3,CCCNC(=O)Cn1nc(C)n2c(cc3cc(OC)ccc32)c1=O,4.84%
4,CP(=O)(O)c1nc2ccccc2s1,-2.44%
5,CC(C)CSc1nc(N)c2c3c(sc2n1)CCC3,81.4%
6,COc1ccc(-c2nc3scc(CCNC(=O)c4cc(OC)c(OC)c(OC)c4)n3n2)cc1,5.49%
7,COc1ccc(OC)c(C2CC(=O)N3CN(Cc4ccco4)CSC3=C2C#N)c1 (stereo not drawn),6.87%
8,CC(C)OCCCNC(=O)c1noc2c1COc1ccccc1-2,58.6%
9,Nc1nnc(-c2ccc([N+](=O)[O-])cc2)s1,-0.0369%
10,COc1cccc(CN2CCN(Cc3ccc(OC)c(OC)c3OC)CC2)c1,-6.74%
11,CC(Sc1nc(-c2cccnc2)ccc1C#N)C(=O)O (stereo not drawn),-3.63%
12,O=C(Nc1ccc([N+](=O)[O-])cc1)c1ccc(-c2ccccc2)cc1,2.62%
13,N#Cc1cc2c(N)c(C(=O)c3ccc(Br)cc3)sc2nc1N,2.7%
14,COc1ccc(C(=O)N2c3ccccc3C(C)(c3ccccc3)CC2(C)C)cc1 (stereo not drawn),-2%
15,COCCNC(=O)c1sc2ncn(CC(=O)N3CCC(C)CC3)c(=O)c2c1C,-2.17%
16,CSc1nc(N)c2c3c(sc2n1)CN(Cc1ccccc1)CC3,-1.66%
17,COCCNC(=O)c1noc2c1COc1ccc(C)cc1-2,-3.77%
18,CCn1c2ccccc2c2nnc(S)nc21,38%
19,COc1ccc(C2=CC(c3ccc(F)c(Br)c3)n3nnnc3N2)cc1 (stereo not drawn),1.73%
20,O=C(O)CCS(=O)(=O)Cc1ccccc1F,1.27%
21,CCc1ccc(C2c3c(oc4ccccc4c3=O)C(=O)N2c2nc(C)c(C(=O)OC)s2)cc1 (stereo not drawn),-1.86%
22,CN(C)CC1CSCCC1(O)c1cccc(Cl)c1 (stereo not drawn),-4.54%
23,COCCCNC(=O)c1noc2c1COc1ccc(C)cc1-2,5.1%
24,CCC1CCc2nc(S)c(C#N)c(C(F)(F)F)c2C1 (stereo not drawn),88.2%
25,c1ccc2c(Cc3nn[nH]n3)c[nH]c2c1,85%
26,COc1ccc(CC(=O)Nc2sc3c(c2C(N)=O)CCCCC3)cc1OC,57%
27,Cc1nnc2c(NCc3ccc4c(c3)OCO4)nc3ccc(C(=O)c4ccccc4)cc3n12,79.7%

row,Structure (SMILES),% Inhibition @ 10 uM
1,Cc1ccc(-c2cc(C(F)F)n3ncc(C(=O)n4c(C)nc5ccccc54)c3n2)cc1,50%
2,CCOc1ccc(C(=O)Nc2ccc(-c3nc4ncccc4o3)cc2)cc1Cl,-4.82%
3,COc1cc(/C=C2/NC(=O)N(Cc3ccccc3F)C2=O)cc(Br)c1O,63%
4,Cc1nnc(N2CCC(C(=O)NCCc3ccc(Cl)cc3)CC2)c2nn(-c3ccccc3)c(C)c12,0.58%
5,CCOc1ccc(C2c3c(-c4ccccc4O)n[nH]c3C(=O)N2Cc2ccco2)cc1OC (stereo not drawn),0.366%
6,CCC(=O)Nc1ccc(Oc2ccc(NC(=O)CC)c(NC(=O)CC)c2)cc1,8.21%
7,O=C(CN1CCOCC1)c1c[nH]c2ccccc12,7.5%
8,Cn1c2ccccc2c2cnn(CC(=O)N3CCN(c4ccccn4)CC3)c(=O)c21,4.53%
9,CCn1ncc(Br)c1C(=O)Nc1ccc(S(=O)(=O)Nc2ccc(OC)cc2)cc1,-4.43%
10,CC1(c2ccccc2)CC(C)(C)N(C(=O)/C=C/c2ccccc2)c2ccccc21 (stereo not drawn),0.467%
11,Cc1nnc2c(Oc3ccc(-c4ccccc4)cc3)nc3ccccc3n12,-7.23%
12,CC(=O)c1ccc(OCCOc2ccc(C(C)=O)cc2)cc1,-6.82%
13,Cc1cc(C)c2c(-n3cccc3)nn(CC(=O)N3CCCCCC3)c2n1,-3.52%
14,Cc1ccc(NC(=O)CN2C(=O)S/C(=C\c3ccccc3C)C2=O)cc1,-5.4%
15,O=C(NCC1CCCO1)C1CCCN(S(=O)(=O)N2CCC3(CC2)OCCO3)C1 (stereo not drawn),-1.67%
16,N#CC1=C2SCN(Cc3ccco3)CN2C(=O)CC1c1ccc(Cl)cc1 (stereo not drawn),42.2%
17,N#CC1=C(N)SC(N)=C(C#N)C1c1c(Cl)cccc1Cl,28.7%
18,Cc1oc2ncnc(N3CCOCC3)c2c1C(=O)N(C)Cc1ccco1,4.76%
19,O=[N+]([O-])c1c(NCCO)cc(Cl)c2nonc12,5.66%
20,O=C(c1ccc(Br)cc1)N1CCN(c2ccc(F)cc2)CC1,0.815%
21,CCOC(=O)/C(C#N)=C/c1c(Oc2ccccc2OC)nc2ccccn2c1=O,-5.1%
22,COc1ccc(C(=O)CCC(=O)NC2=NCCS2)cc1,-3.21%
23,O=C1C(c2ccccc2)=C(c2ccccc2)C(=O)N1O,3.25%
24,CC1=CC2=NC(=O)/C(=C\c3cccn3CCCOc3ccc(C)cc3)C(=N)N2O1,-1.43%
25,O=C(c1nc2ccccc2s1)c1conc1C(=O)c1cccs1,4.03%
26,Cc1nc2c3ccccc3n3c(CCCC(=O)O)nnc3n2n1,-2.92%
27,Cc1ccccc1N1C(=O)/C(=C\c2c(C)[nH]c3ccccc23)C(=O)NC1=S,4.15%

row,Structure (SMILES),% Inhibition @ 10 uM
1,N#CC1=C(N)SC(N)=C(C#N)C1c1cccc(Cl)c1,19.5%
2,CCn1c2ccccc2c2nnc(N3CCC(C)CC3)nc21,-3.1%
3,N#CC1=C(N)SC(N)=C(C#N)C1c1ccccc1,70.9%
4,CC(=O)ON1C(=O)C2C3c4ccccc4C(c4ccccc43)C2C1=O (stereo not drawn),38.9%
5,CC(C)n1c(NC2CCCCC2)nc2c1c(=O)[nH]c(=O)n2C,-1.11%
6,CSc1nc2n(n1)C(c1ccc(F)c(Br)c1)C1=C(O)CC(C)(C)CC1=N2 (stereo not drawn),-1.62%
7,CC(C)Oc1ccc(-c2cc(C(=O)NCCCN3CCOCC3)c3ccccc3n2)cc1,-12.3%
8,Cc1cc(C)c2c(=O)n(CC(=O)NCc3ccc4c(c3)OCO4)sc2n1,12%
9,N#CC1=C2SCN(Cc3ccccc3)CN2C(=O)CC1c1cccs1 (stereo not drawn),40.5%
10,COCc1cc(C)nc(S)c1C#N,43.7% and 44.2%
11,OCC(O)Cn1c2ccccc2c2ccccc21 (stereo not drawn),1.44%
12,CC(=O)c1c(C)nc(S)c(C#N)c1-c1ccc(Cl)cc1,33.7%
13,CCOC(=O)c1cnn(C(C)(C)C)c1C1CCN(C(=O)OC(C)(C)C)CC1,-2.83%
14,C#CCSc1nc(-c2ccccc2)cc(C(F)(F)F)c1C#N,-10.2%
15,N#CC1=C2SCN(CCc3ccccc3)CN2C(=O)CC1c1cccs1 (stereo not drawn),42.6%
16,COc1ccc2nc3sc(C(=O)NCCN(C)Cc4ccccc4)cc3cc2c1,-2.12%
17,COc1cccc(CNC(=O)CNC(=S)N(Cc2ccccc2)Cc2cccnc2)c1,-0.406%
18,NC(=O)c1sc2nc(N3CCOCC3)c3c(c2c1N)CCCC3,50.2%
19,CCCCN(C)CCNC(=O)c1cc2cc3cc(OC)ccc3nc2s1,83.9%
20,COC(=O)CSc1nc(C)c(C)c(C)c1C#N,4.15%
21,COCCNC(=O)CSc1[nH]c(-c2cccc(OC)c2)nc1-c1ccccc1,0.163%
22,Cc1cccc(NC(=O)C2CC3CCC2C3)n1 (stereo not drawn),-2.66%
23,Cc1nc2c(c(C)c1CCC(=O)N1CCN(C3CCCCC3)CC1)c(=O)n(C)c(=O)n2C,52.7%
24,Fc1ccc2[nH]c3nc(S)nnc3c2c1,56%
